Activity calls are given as the source filed them. How the source made its calls: active means hit-call score of the fitted dose curve at least 0.9, where 1 is the maximum; inactive means score below 0.9.
What was measured:
[1] = biological target: Transcription factor E2F1 (Homo sapiens) (UniProt Q01094); assay: ATG_E2F_CIS: Attagene CIS-FACTORIAL HepG2 Assay for human E2F Transcription Factor 1 (AID 2282935); settings: HepG2 Attagene cis-reporter, E2F reporter RNA transcripts; actives raise or lower the signal
Chain of Transcription factor E2F1 (Homo sapiens) (Q01094 whole entry, looked up): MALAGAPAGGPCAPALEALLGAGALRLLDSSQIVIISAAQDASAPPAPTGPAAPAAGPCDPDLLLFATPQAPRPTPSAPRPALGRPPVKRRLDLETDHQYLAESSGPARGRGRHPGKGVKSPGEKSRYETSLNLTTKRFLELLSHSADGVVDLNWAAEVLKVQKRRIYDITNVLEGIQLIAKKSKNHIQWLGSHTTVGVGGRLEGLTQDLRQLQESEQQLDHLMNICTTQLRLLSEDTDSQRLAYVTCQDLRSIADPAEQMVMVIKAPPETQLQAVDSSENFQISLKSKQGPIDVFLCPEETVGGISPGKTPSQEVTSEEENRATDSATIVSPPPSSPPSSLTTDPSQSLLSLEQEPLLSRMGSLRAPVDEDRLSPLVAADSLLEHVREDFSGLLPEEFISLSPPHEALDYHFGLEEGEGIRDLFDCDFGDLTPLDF
Summary of the method: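 Measures reporter transcript levels via RT-PCR with capillary electrophoresis detection in HepG2 cells harboring cis-regulated reporter units; 24 h post-dose; bidirectional curve fitting with DMSO as baseline.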

[2] = ATG_E_Box_CIS: Attagene CIS-FACTORIAL HepG2 Assay for human Enhancer Box (E-box) (AID 2282936); settings: HepG2 E-box cis-reporter transcription, actives raise or lower the signal
Summary of the method: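 First, HepG2 cells receive multiple cis-regulated reporter constructs by transient transfection. Next, chemicals are applied for 24 h. Finally, reporter mRNA is quantified via RT-PCR and capillary electrophoresis, with DMSO as baseline.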

[3] = ATG_M_61_CIS: Attagene CIS-FACTORIAL HepG2 Assay for M61 Transcription Factor (Internal Marker) (AID 2282937); settings: HepG2 Attagene CIS-FACTORIAL M61 internal marker reporter; actives raise or lower the signal
Summary of the method: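 HepG2 cells transiently transfected with multiplexed cis-promoter reporter units reporting endogenous transcription factor activity, measured 24 h after dosing. Reporter mRNA quantified by RT-PCR and capillary electrophoresis; bidirectional fit against DMSO baseline.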

[4] = ATG_M_19_CIS: Attagene CIS-FACTORIAL HepG2 Assay for M19 Transcription Factor (Internal Marker) (AID 2282939); settings: HepG2 Attagene CIS-FACTORIAL M19 internal marker reporter; actives raise or lower the signal
Summary of the method: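 Signals come from fluorescence of labelled reporter-specific PCR fragments resolved by capillary electrophoresis, following 24 h treatment of HepG2 cells transfected with cis-promoter reporter units; activity was fitted in both directions relative to DMSO.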

[5] = ATG_ERE_CIS: Attagene CIS-FACTORIAL HepG2 Assay for Estrogen Response Element (ERE) (AID 2282940); settings: HepG2 ERE cis-reporter, Attagene RNA transcript; actives raise or lower the signal
Summary of the method: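 Fluorescence of capillary-separated, FAM-labelled reporter cDNA fragments indicates reporter mRNA levels in HepG2 cells exposed to chemicals for 24 h. Transient transfection with cis-regulated units; data fitted in both directions against DMSO.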

[6] = ATG_Ets_CIS: Attagene CIS-FACTORIAL HepG2 Assay for human Erythroblast Transformation Specific (ETS) (AID 2282941); settings: HepG2 ETS cis-reporter transcription, actives raise or lower the signal
Summary of the method: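 HepG2 cells transiently transfected with cis-promoter reporter transcription units were dosed for 24 h; reporter mRNA was measured by RT-PCR, 6-FAM primer extension, HpaI digestion and capillary electrophoresis, with bidirectional fitting against DMSO baseline.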

[7] = biological target: Hepatocyte nuclear factor 3-beta (Homo sapiens) (UniProt Q9Y261); assay: ATG_FoxA2_CIS: Attagene CIS-FACTORIAL HepG2 Assay for human Forkhead box A2 (FOXA2) (AID 2282942); settings: HepG2 cis-reporter transcription factor activity, 24 h; actives raise or lower the signal
Chain of Hepatocyte nuclear factor 3-beta (Homo sapiens) (Q9Y261 whole entry, looked up): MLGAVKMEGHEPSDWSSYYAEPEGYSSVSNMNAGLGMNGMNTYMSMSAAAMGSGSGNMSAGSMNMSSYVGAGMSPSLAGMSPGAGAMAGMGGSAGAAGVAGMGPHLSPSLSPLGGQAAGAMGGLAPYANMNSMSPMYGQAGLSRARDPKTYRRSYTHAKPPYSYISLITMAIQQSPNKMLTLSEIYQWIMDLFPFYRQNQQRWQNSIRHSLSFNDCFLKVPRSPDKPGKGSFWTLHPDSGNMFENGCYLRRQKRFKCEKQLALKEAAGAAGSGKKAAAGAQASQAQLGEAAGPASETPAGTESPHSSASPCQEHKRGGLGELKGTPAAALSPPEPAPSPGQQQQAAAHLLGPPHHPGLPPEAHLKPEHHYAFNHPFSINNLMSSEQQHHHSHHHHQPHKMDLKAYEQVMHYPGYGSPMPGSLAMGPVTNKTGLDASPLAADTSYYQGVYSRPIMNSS
Summary of the method: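 HepG2 transiently transfected with a multiplexed cis-promoter reporter library read endogenous FOXA2 activity. After 24 h compound exposure, reporter mRNA was quantified by RT-PCR, HpaI digestion and capillary electrophoresis. Bidirectional fit against DMSO.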

[8] = ATG_FoxO_CIS: Attagene CIS-FACTORIAL HepG2 Assay for human Forkhead box O (FoxO) (AID 2282943); settings: HepG2 Attagene cis-reporter, FoxO element, mRNA; actives raise or lower the signal
Summary of the method: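 HepG2 cells transiently transfected with cis-element-driven reporter units report endogenous FoxO activity. After 24 h chemical exposure, reporter mRNA quantified by RT-PCR, fluorescent labeling, HpaI digestion and capillary electrophoresis; bidirectional fit versus DMSO.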

[9] = ATG_GATA_CIS: Attagene CIS-FACTORIAL HepG2 Assay for human GATA Binding Protein (AID 2282944); settings: HepG2 GATA cis-element reporter, Attagene multiplex mRNA; actives raise or lower the signal
Summary of the method: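 After transfecting HepG2 cells with multiple cis-regulated reporter units, chemicals are dosed for 24 h; isolated RNA undergoes RT-PCR and fluorescent labeling before capillary electrophoresis, with activity expressed against DMSO.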

[10] = ATG_GLI_CIS: Attagene CIS-FACTORIAL HepG2 Assay for human Zinc Finger Protein GLI1 (AID 2282945); settings: HepG2, Attagene cis-factorial reporter mRNA, GLI element; actives raise or lower the signal
Summary of the method: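 Transiently transfected HepG2 cells report endogenous transcription factor activity via cis-element-driven reporter units. After 24 h compound exposure, reporter mRNA was measured by RT-PCR with capillary electrophoresis; bidirectional fitting against DMSO baseline.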

[11] = biological target: Bile acid receptor (Homo sapiens) (UniProt Q96RI1); assay: ATG_IR1_CIS: Attagene CIS-FACTORIAL HepG2 Assay for human Nuclear Receptor Subfamily 1 Group H Member 4 (NR1H4), IR1 submotif (AID 2282946); settings: IR1 reporter transcription, actives raise or lower the signal
Chain of Bile acid receptor (Homo sapiens) (Q96RI1 whole entry, looked up): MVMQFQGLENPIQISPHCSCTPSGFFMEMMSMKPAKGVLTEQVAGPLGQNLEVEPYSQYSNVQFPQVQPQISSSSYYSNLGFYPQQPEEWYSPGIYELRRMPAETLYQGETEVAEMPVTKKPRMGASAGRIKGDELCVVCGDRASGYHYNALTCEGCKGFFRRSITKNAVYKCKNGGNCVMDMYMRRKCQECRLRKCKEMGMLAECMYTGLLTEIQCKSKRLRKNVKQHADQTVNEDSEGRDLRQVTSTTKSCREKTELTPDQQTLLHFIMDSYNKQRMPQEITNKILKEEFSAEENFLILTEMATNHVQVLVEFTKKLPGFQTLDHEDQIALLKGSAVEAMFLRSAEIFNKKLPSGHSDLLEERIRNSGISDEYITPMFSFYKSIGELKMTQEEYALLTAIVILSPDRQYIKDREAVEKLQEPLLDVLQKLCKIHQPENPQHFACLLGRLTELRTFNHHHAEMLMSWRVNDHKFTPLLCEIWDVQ
Summary of the method: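 HepG2 cells transiently transfected with multiple cis-promoter-driven reporter units to measure endogenous transcription factor activity; 24 h exposure. Reporter mRNA read by RT-PCR, FAM labelling, HpaI digestion and capillary electrophoresis. Bidirectional fit versus DMSO.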

[12] = ATG_GRE_CIS: Attagene CIS-FACTORIAL HepG2 Assay for human Glucocorticoid Response Elements (GRE) (AID 2282947); settings: HepG2 GRE cis-reporter, Attagene multiplex mRNA; actives raise or lower the signal
Summary of the method: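 Endogenous transcription factor activity is read through cis-element reporter constructs transiently transfected into HepG2 cells. After 24 h treatment, labelled RT-PCR products are resolved by capillary electrophoresis; DMSO sets baseline for bidirectional curve fitting.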

[13] = ATG_ISRE_CIS: Attagene CIS-FACTORIAL HepG2 Assay for human Interferon Regulatory Factor 1 (IRF1) binding to an Interferon-Stimulated Response Element (ISRE) (AID 2282948); settings: HepG2 ISRE cis-reporter (Attagene), mRNA transcription readout; actives raise or lower the signal
Summary of the method: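 HepG2 cells transiently transfected with multiplexed cis-promoter reporter units; after 24 h compound exposure, reporter mRNA quantified by RT-PCR, FAM labelling, HpaI digestion and capillary electrophoresis. Bidirectional fit versus DMSO baseline.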

[14] = ATG_M_32_CIS: Attagene CIS-FACTORIAL HepG2 Assay for M32 Transcription Factor (Internal Marker) (AID 2282949); settings: HepG2 Attagene cis-factorial M32 reporter, mRNA; actives raise or lower the signal;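 further: background control marker of the multiplexed CIS panel rather than a real target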
Summary of the method: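 Following 24 h chemical exposure of HepG2 cells transiently expressing cis-promoter reporter constructs, reporter transcript levels were determined by RT-PCR with fluorescent labelling and capillary electrophoresis, then fitted bidirectionally against DMSO.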

[15] = ATG_M_06_CIS: Attagene CIS-FACTORIAL HepG2 Assay for M06 Transcription Factor (Internal Marker) (AID 2282950); settings: HepG2 Attagene CIS-FACTORIAL M06 internal marker reporter; actives raise or lower the signal
Summary of the method: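 HepG2 liver cells, 24 h exposure. Reporter transcripts from transfected cis-element constructs quantified by RT-PCR/capillary electrophoresis fluorescence. Bidirectional curve fit against DMSO.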

[16] = biological target: Hepatocyte nuclear factor 6 (Homo sapiens) (UniProt Q9UBC0); assay: ATG_HNF6_CIS: Attagene CIS-FACTORIAL HepG2 Assay for human Hepatocyte Nuclear Factor 6 (HNF6) (AID 2282952); settings: HepG2 Attagene cis-factorial HNF6 reporter transcription; actives raise or lower the signal
Chain of Hepatocyte nuclear factor 6 (Homo sapiens) (Q9UBC0 whole entry, looked up): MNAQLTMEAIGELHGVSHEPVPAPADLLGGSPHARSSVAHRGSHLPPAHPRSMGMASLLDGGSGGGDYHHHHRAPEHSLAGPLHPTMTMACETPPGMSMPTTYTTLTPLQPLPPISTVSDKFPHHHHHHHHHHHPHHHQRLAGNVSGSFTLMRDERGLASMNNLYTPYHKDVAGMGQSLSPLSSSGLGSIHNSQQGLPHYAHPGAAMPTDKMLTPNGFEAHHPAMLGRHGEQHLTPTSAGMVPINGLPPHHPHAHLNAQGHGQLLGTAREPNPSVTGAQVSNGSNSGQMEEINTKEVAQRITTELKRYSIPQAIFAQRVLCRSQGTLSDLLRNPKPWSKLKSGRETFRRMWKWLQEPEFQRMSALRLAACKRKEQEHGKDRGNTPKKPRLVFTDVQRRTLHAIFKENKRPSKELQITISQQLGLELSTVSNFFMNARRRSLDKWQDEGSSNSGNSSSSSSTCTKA
Summary of the method: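 Transiently transfected HepG2 cells expressing cis-regulated reporter transcription units were exposed to chemical for 24 h in a 24-well format. Reporter transcript abundance was determined by fluorescence capillary electrophoresis.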

[17] = biological target: Heat shock factor protein 1 (Homo sapiens) (UniProt Q00613); assay: ATG_HSE_CIS: Attagene CIS-FACTORIAL HepG2 Assay for human Heat Shock Transcription Factor 1 (HSE) (AID 2282953); settings: HepG2 HSE cis-reporter, Attagene RNA transcription; actives raise or lower the signal
Chain of Heat shock factor protein 1 (Homo sapiens) (Q00613 whole entry, looked up, the tested form may be a part): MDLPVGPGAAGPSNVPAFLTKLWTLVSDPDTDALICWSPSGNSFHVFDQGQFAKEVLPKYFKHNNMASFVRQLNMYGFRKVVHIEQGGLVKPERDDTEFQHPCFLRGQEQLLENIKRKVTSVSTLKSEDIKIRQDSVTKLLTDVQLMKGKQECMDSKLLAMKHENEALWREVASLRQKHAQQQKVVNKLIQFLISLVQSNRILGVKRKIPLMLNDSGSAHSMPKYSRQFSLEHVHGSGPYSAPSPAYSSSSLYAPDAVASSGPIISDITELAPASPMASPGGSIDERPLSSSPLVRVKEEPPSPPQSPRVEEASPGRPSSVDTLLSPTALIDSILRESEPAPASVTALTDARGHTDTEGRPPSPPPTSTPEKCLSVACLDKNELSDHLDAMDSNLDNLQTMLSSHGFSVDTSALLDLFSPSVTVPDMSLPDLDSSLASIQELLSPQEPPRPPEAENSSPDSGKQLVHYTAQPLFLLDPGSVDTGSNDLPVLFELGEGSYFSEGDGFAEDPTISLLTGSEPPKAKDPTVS
Summary of the method: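 Endogenous transcription factor activity captured via cis-promoter reporter units transfected into HepG2; treatment lasted 24 h. Fluorescence intensity of reporter fragments analysed with bidirectional curve fitting, DMSO baseline.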

[18] = ATG_MRE_CIS: Attagene CIS-FACTORIAL HepG2 Assay for human Metal Responsive Element (MRE) (AID 2282954); settings: HepG2 MRE cis-reporter transcription, Attagene multiplex; actives raise or lower the signal
Summary of the method: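 Fluorescent reporter fragments separated by capillary electrophoresis give mRNA induction for the MRE unit after 24 h treatment of transfected HepG2 cells. Endogenous transcription-factor activity is read; DMSO serves as negative control and baseline.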

[19] = biological target: Hypoxia-inducible factor 1-alpha (Homo sapiens) (UniProt Q16665); assay: ATG_HIF1a_CIS: Attagene CIS-FACTORIAL HepG2 Assay for human Hypoxia Inducible Factor 1 (HIF1A) (AID 2282951); settings: HepG2 Attagene cis-factorial HIF1a reporter transcription; actives raise or lower the signal
Chain of Hypoxia-inducible factor 1-alpha (Homo sapiens) (Q16665 whole entry, looked up): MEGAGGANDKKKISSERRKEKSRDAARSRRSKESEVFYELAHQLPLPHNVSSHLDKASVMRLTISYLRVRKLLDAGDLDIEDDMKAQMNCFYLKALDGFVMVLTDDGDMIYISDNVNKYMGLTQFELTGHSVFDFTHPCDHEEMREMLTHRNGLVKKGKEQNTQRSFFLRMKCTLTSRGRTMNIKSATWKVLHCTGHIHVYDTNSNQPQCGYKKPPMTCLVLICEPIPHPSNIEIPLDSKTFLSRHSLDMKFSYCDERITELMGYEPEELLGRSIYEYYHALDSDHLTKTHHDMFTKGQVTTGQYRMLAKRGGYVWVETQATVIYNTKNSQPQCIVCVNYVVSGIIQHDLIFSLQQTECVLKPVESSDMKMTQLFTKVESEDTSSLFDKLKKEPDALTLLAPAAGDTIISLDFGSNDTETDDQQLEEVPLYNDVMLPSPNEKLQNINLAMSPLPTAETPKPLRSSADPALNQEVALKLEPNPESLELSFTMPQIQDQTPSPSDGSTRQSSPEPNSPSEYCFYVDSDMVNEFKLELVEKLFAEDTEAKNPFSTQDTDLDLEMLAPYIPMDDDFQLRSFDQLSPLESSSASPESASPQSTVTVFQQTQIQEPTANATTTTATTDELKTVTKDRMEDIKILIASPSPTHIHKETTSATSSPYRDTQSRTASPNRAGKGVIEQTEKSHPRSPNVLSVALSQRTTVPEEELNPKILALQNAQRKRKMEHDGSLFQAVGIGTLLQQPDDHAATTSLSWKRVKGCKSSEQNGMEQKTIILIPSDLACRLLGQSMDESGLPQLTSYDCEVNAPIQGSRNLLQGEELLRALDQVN
Summary of the method: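 HepG2 cells transiently transfected with multiple cis-regulated reporter transcription units measure endogenous transcription factor activity. After 24 h exposure, reporter mRNA is quantified by RT-PCR with 6-FAM labelling, HpaI digestion and capillary electrophoresis. Bidirectional fitting against DMSO.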

[20] = ATG_EGR_CIS: Attagene CIS-FACTORIAL HepG2 Assay for human Early Growth Response 1 (EGR1) (AID 2282938); settings: HepG2 Attagene CIS-FACTORIAL EGR reporter mRNA; actives raise or lower the signal
Summary of the method: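 HepG2 cells transiently transfected with cis-element-driven multiplexed reporter units, dosed for 24 h. EGR1-element reporter mRNA quantified by RT-PCR, 6-FAM labelling, HpaI digestion and capillary electrophoresis; bidirectional fit versus DMSO.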

Measured: AC50

C=CCOC(=O)/C=C\C(=O)OCC=C
active: [6] 13.2 µM | [8] 101 µM | [13] 19.7 µM | [16] 28 µM | [17] 164 µM | [18] 39.5 µM
not listed: [19] | [20]
inactive: all other assays above

CC(=N[Si](C)(C)C)O[Si](C)(C)C
not listed: [2] | [12] | [14] | [15] | [20]
inactive: all other assays above

CC(=O)CCc1ccc(O)cc1
not listed: [2] | [5] | [9] | [11]
inactive: all other assays above

CCCCCC1CCC(=O)O1 (centres undefined)
not listed: [2] | [5]
inactive: all other assays above

Nc1cc([N+](=O)[O-])ccc1C(=O)O
active: [17] 75 µM | [18] 71 µM
not listed: [2] | [11] | [12]
inactive: all other assays above

CCCCCCCCCCCCCCCCCC(=O)OCCCCCCCCCCCCCC(C)C
active: [5] 28.7 µM
not listed: [2] | [11] | [13] | [18]
inactive: all other assays above

CCCCOCCOCCO
not listed: [1] | [11]
inactive: all other assays above

CCCCC/C=C\C=C\C(=O)OCC
active: [20] 58.3 µM | [7] 71.5 µM | [10] 64 µM | [11] 79.6 µM | [13] 56.3 µM | [19] 78.5 µM | [17] 46.7 µM | [18] 55.1 µM
inactive: [2] | [3] | [4] | [5] | [6] | [8] | [9] | [16]

Reference: PubChem BioAssay (EPA / NIEHS)
